Test results published in PubChem BioAssay AID651789 (National Center for Advancing Translational Sciences (NCATS), 2012).
Inconclusive results are not listed. A call without a number means that no potency is given here. Activity calls are given as the source filed them. Calls follow the shape of the dose curve; as a rule, active = well fitted inhibition curve with a large enough effect; inconclusive = small, poorly fitted or top-dose-only effect; inactive = no such curve, though single readings can be large or run the other way.

Experiment: Acumen qHTS Assay for Inhibitors of the mTORC1 Signaling Pathway in WT MEF Cells: Hit Validation; also: nearly all actives have a fitted effect of over 60% in size
Conditions: Acumen imaging; series mostly up to 37.3 µM
Method in brief: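 Read-out is immunofluorescent phospho-rpS6 (Ser235/236) normalised to PI-stained cell number, reported as % active cells using a 7.5 nM rapamycin threshold. Cells: WT or Tsc2-/-, p53-/- MEFs, compound-exposed 24 h at 37C; PI count also tracks viability.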
Potency is read from the fitted curve at half-maximal effect.

**Q.** Which Potency does the source give for `Cc1cccc(CSc2cn(CC(=O)N3CCCCCC3)c3ccccc23)c1` here?
**A.** inactive

**Q.** With `COc1ccccc1CNC(=O)CCCn1c(=O)c2cccn2c2ccccc21` as the compound, how does the Potency read?
**A.** inactive

**Q.** For `COC(=O)c1c(C)oc2ccc(N(C(=O)c3ccncc3)S(=O)(=O)c3ccc(OC)cc3)cc12`, which Potency is on record?
**A.** 4.14 µM (active)

**Q.** Which Potency does the source give for `CCC1=Nc2cc(C(=O)NC3CCCC3)ccc2Sc2ccc(Br)cc21` here?
**A.** 1.85 µM (active)

**Q.** With `CCn1c(=O)sc2cc(NS(=O)(=O)c3ccc(F)c(C)c3)ccc21` as the compound, how does the Potency read?
**A.** inactive

**Q.** For `Cc1c(C(=O)OCc2ccccc2)[nH]c2c1C(=O)CC(c1ccc(Cl)cc1)C2` (centres undefined), which Potency is on record?
**A.** 13.1 µM (active)

**Q.** With `CCOc1ccc(S(=O)(=O)Nc2ccc(OC)c(Cl)c2)c2cccnc12` as the compound, how does the Potency read?
**A.** inactive

**Q.** Which Potency does the source give for `CCCC1=Nc2cc(C(=O)NC3CCCC3)ccc2Sc2ccc(C)cc21` here?
**A.** 0.736 µM (active)

**Q.** Which Potency does the source give for `CN(C)c1ccc(Nc2nc3ccccc3n3nnnc23)cc1` here?
**A.** inactive

**Q.** With `COc1ccc(N2CCN(C(=O)C(C)n3nc(C)c4sc5ccccc5c4c3=O)CC2)cc1` (centres undefined) as the compound, how does the Potency read?
**A.** inactive

**Q.** For `CCc1nn(CC(=O)NCc2ccccc2Cl)c(=O)c2cccn12`, which Potency is on record?
**A.** inactive

**Q.** With `COc1cc(CN(C(=O)COc2ccc(C)c(C)c2)c2ccccn2)cc(OC)c1OC` as the compound, how does the Potency read?
**A.** inactive

**Q.** Which Potency does the source give for `Cc1ccc2nc(/C(C#N)=C/c3ccc(-c4ccc(F)cc4F)o3)[nH]c2c1` here?
**A.** 4.14 µM (active)

**Q.** With `COc1ccc(Cl)cc1NC(=O)CSc1nc(-c2ccco2)cc(C(F)(F)F)n1` as the compound, how does the Potency read?
**A.** inactive

**Q.** Which Potency does the source give for `Cc1oc2c(cc(NS(=O)(=O)c3ccc(C(C)C)cc3)c3ccccc32)c1C(=O)OCc1ccccc1` here?
**A.** inactive

**Q.** With `COc1ccc(NC(=O)c2ccco2)cc1NC(=O)COc1ccccc1Cl` as the compound, how does the Potency read?
**A.** inactive

**Q.** With `CCCS(=O)(=O)c1c(S(=O)(=O)CCC)c2cc(C(C)(C)C)ccn2c1C(=O)c1ccc(OC)c(OC)c1` as the compound, how does the Potency read?
**A.** inactive

**Q.** For `Cc1cn([C@H]2C[C@H](N=[N+]=[N-])[C@@H](CO)O2)c(=O)[nH]c1=O`, which Potency is on record?
**A.** inactive

**Q.** Which Potency does the source give for `Cc1nc2ccc(S(=O)(=O)CCC(=O)Nc3ccc(Cl)cc3)cc2s1` here?
**A.** inactive

**Q.** For `COc1ccccc1C1C=C(c2ccc(Cl)cc2)Nc2nc(-c3ccc(Cl)cc3)nn21` (centres undefined), which Potency is on record?
**A.** inactive

**Q.** For `O=S(=O)(c1cccc2cnccc12)N1CCCNCC1`, which Potency is on record?
**A.** inactive

**Q.** Which Potency does the source give for `CCS(=O)(=O)c1ncc(Cl)c(C(=O)NCc2ccccc2)n1` here?
**A.** 3.29 µM (active)

**Q.** For `Cc1ccc(Nc2nc(C(N)=O)c(NC(=O)c3ccccc3Br)s2)cc1`, which Potency is on record?
**A.** 3.69 µM (active)

**Q.** Which Potency does the source give for `Cn1nnnc1SCCCNCc1ccccc1OCc1ccc(Cl)cc1` here?
**A.** inactive
